# In the library only some 7.5% were active in any assay of this set; here they are far more common.
# KinaseGlo FLuc: blocks Kinase-Glo luciferase, a counter-screen artifact; Q27757; Kinase-Glo luciferase, ATP luminescence, 8 min; Potency, µM (series often up to 38.3 µM), for inactives: at the top dose activity change, negative = inhibition, usual class: inhibitors; 200,000 compounds, 0.28% hits; AID 1379; further: on the % scale 0 is the no-effect control and ±100 the full control effect; nearly all actives have a fitted effect of over 60% in size
#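 Compound is pinned into ATP-containing buffer (10 uM ATP, imidazole pH 7.2, 7 mM MgCl2). Kinase-Glo luciferase reagent is then added. Light output is recorded following an 8-min room-temperature incubation.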
# NPC1 promoter act: activates the NPC1 promoter; Huh7 NPC1 promoter luciferase reporter, 24 h; Potency, µM (top dose mostly 9.22 µM), without a hit: at the top dose activation, usual class: activators; 320,000 compounds, 2.4% hits; AID 485313; further: % of control where 0% means no effect; nearly all actives have a fitted effect of over 60% in size
#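 Stable NPC1-promoter luciferase Huh7 line; cpd (DMSO) 24 h, 37 °C, 5% CO2; Amplite luciferase reagent 10 min RT; luminescence readout. qHTS format.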
# FLuc modulator: inhibits or activates purified firefly luciferase, miR-21 counter-screen. Potency, µM (series often up to 57.5 µM), inactives show at the top dose activity change, negative = inhibition, most hits filed as inhibitors. 360,000 compounds, 6.9% hits. P08659. purified FLuc, Km substrates, luminescence inhibition. AID 588342;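 further: plate controls were vehicle for no effect and reference inhibitor for full effect; nearly all actives have a fitted effect of over 55% in size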
# Target sequence (P08659 whole entry, looked up): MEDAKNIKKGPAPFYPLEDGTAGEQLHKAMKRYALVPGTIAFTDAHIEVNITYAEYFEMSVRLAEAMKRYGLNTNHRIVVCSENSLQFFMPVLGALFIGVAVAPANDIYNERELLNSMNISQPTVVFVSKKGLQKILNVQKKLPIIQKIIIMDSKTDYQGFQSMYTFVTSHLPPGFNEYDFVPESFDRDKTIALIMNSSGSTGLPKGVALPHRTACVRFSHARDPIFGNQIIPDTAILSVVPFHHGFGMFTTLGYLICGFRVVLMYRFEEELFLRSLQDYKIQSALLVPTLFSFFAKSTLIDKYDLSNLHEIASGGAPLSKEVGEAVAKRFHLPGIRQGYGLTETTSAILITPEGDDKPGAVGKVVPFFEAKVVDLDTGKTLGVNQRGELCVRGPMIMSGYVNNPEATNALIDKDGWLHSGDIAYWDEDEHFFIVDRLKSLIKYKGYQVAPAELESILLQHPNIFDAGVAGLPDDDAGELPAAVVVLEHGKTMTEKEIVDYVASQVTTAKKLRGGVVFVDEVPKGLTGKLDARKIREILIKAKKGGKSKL
#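 Biochemical qHTS of compounds, final roughly 60 µM downward over six points, against 10 nM purified firefly luciferase using Km concentrations of substrates (10 uM D-luciferin, 10 uM ATP) in Tris acetate pH 7.5 buffer; luminescence output.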
# Rab9 promoter act: activators of Rab9 promoter; Huh7 Rab9 promoter-luciferase reporter, luminescence, 24 h; Potency, µM (series often up to 9.22 µM), for the others: at the top dose activation, negative = inhibition, actives largely listed as activators; 320,000 compounds, 2.8% hits; AID 485297; further: % of control where 0% means no effect; nearly all actives have a fitted effect of over 60% in size
#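 Cells were plated at 1500 per well in reduced-serum medium with 10% FBS and left 2 h. Compound in DMSO was then added for 24 h at 37 °C. Reporter signal was read by luminescence after 10 min with luciferase detection reagent.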
# ELG1 genotox: genotoxicity induction in ELG1-luciferase HEK293T cells; AID 504466; HEK293T ELG1-luciferase reporter, luminescence, 16 h; 330,000 compounds, 1.3% hits; Potency, µM (doses to about 46 µM), for the others: top-dose activity change, positive = activation, usual class: activators; further: % of control where 0% means no effect; nearly all actives have a fitted effect of over 60% in size
#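 Step 1: seed 2,000 HEK293T ELG1-luciferase cells per well. Step 2: add compound or DMSO, incubate 16 hr at 37 °C. Step 3: ONE-Glo, 30 min at room temperature, read luminescence.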
# SMN2 splice enh: enhancers of SMN2 splice variant expression. HEK293 SMN2-luciferase splicing reporter, luminescence, 30-36 h. Potency, µM (top dose mostly 46.1 µM), for inactives: at the highest dose activity change, positive = activation, hits mostly activators. 210,000 compounds, 2.8% hits. AID 1458; further: % of control where 0% means no effect; nearly all actives have a fitted effect of over 55% in size
#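 qHTS luciferase splicing reporter: luminescence rises when SMN2 exon 7 is included in transfected HEK293 cells. Compound exposure lasted 30-36 h at 37C, with 4.5 mM final sodium butyrate as control, followed by a ONE-Glo read.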
# * = called active by the depositor; ? = inconclusive; nt = not tested or not shown; [ ] = remark or other dose. The call rests on the fitted dose curve; in most records, active means well fitted curve in the direction sought with a large enough effect; inconclusive means small, poorly fitted or top-dose-only effect, or another doubt; inactive means no such curve, though single readings can be large; an effect the other way counts as inactive or inconclusive. Potency means the concentration at half of the fitted maximal effect.
SMILES,KinaseGlo FLuc,NPC1 promoter act,FLuc modulator,Rab9 promoter act,ELG1 genotox,SMN2 splice enh
Clc1ccc(CSc2ccc(-c3ccccn3)nn2)cc1,1%,?,?,?,23µM*,-42%
O=C(CSc1nc2sc3c(c2c(=O)n1-c1ccccc1)CCCC3)N/N=C/c1ccc(C(=O)O)cc1,nt,-8%,-7%,-1%,2%,nt
CC(=O)c1cccc(NC(=O)c2sc3nc4n(c(=O)c3c2C)CCCCC4)c1,nt,-3%,-17%,-4%,-6%,nt
N#Cc1nc(-c2ccccc2)oc1N1CCCCC1,10%,13%,-19%,-1%,7%,-18%
CCOC(=O)c1cc(C(=O)NCc2ccc(Cl)cc2Cl)nn1C,-4%,-3%,-11%,2%,-2%,4%
CC(=O)c1cc2c(cc1NC(=O)c1ccc(C)cc1)OCO2,0%,0%,?,5%,0%,nt
O=C(O)c1ccc2oc(SCC(=O)N3CCCCC3)nc2c1,-2%,3.5µM*,17µM*,2.5µM*,?,13µM*
CCC(=O)NC(=S)Nc1ccc(-c2nc3ccccc3s2)cc1,-1%,0.45µM*,0.76µM*,1.6µM*,?,5µM*
O=C(c1ccccc1)c1c[nH]c2cc3c(cc2c1=O)OCCO3,-1%,22%,?,?,16%,22µM*
COc1cc(C(=O)Nc2cc(C)ccn2)ccc1OCC(=O)N1CCOCC1,nt,1%,?,10%,?,nt
Cc1c(C(=O)OCC(=O)Nc2ccc(C(N)=O)cc2)cccc1[N+](=O)[O-],-1%,-5%,-2%,-1%,-5%,-7%
Cc1ccc2[nH]c3c(N4CCN(Cc5ccccc5)CC4)ncnc3c2c1,-1%,0%,-22%,-9%,-23%,-49%
CCOc1ccc(NC(=O)CSc2nc(-c3cccc(Cl)c3)nc3c2Cc2c(CO)cnc(C)c2O3)cc1,nt,nt,-5%,nt,nt,nt
CCn1cc(CNC(=O)c2cc(-c3ccc(C)c(C)c3)nc3ccccc23)c(C)n1,nt,nt,2.4µM*,nt,nt,12%
O=C(O)c1cccc(N/N=C/c2ccc(F)c(F)c2)c1,0%,0.28µM*,0.34µM*,0.28µM*,?,1.1µM*
COc1ccc(C(=O)NC(=S)N2CCN(c3ccccc3O)CC2)cc1,nt,nt,nt,nt,-1%,nt
C/C(=N\NC(=O)Cc1ccccc1)c1cccs1,-7%,1%,0%,-2%,0%,3%
COc1cccc(-c2csc(NNC(=O)c3cccs3)n2)c1,nt,-4%,?,-2%,6%,nt
Cc1cc2nc(-c3cccnc3SCC(=O)NC3CC3)[nH]c2cc1C,?,?,2.7µM*,?,?,16µM*
C=C1C(C(=O)Nc2ccccc2)C1C(=O)Nc1ccccc1 (configuration not stated),nt,1%,1%,0%,8%,nt
Cc1ccc(-n2c(=O)c3c(C)c(C(=O)N(C)C)sc3n(CC(=O)N(C)c3ccccc3)c2=O)cc1C,nt,nt,-3%,nt,nt,nt
O=c1[nH]c2ccccc2c(O)c1O,0%,1%,?,0%,-9%,4%
COc1ccc(OC)c(NC(=O)c2c(N3CCCC3=O)c3cc(OC)ccc3n2C)c1,nt,nt,-10%,nt,nt,nt
Cc1nc2ccccn2c1C(=O)Nc1ccc2c(c1)OCCO2,-22%,?,12µM*,?,?,7.1µM*
CC(C)c1ccc2oc(-c3cc(NC(=O)c4cccnc4)ccc3Cl)nc2c1,nt,nt,11µM*,nt,nt,15%
SMILES,KinaseGlo FLuc,NPC1 promoter act,FLuc modulator,Rab9 promoter act,ELG1 genotox,SMN2 splice enh
COc1ccc2c(c1)cc1c(=O)n(CC(=O)NC3CCCCC3)nc(C)n12,nt,nt,-3%,nt,nt,2%
CC(C)(C)C1CCc2c(sc(NC(=O)Cn3nnc(-c4cccc(C(F)(F)F)c4)n3)c2C#N)C1 (configuration not stated),nt,nt,-19%,nt,nt,6%
CCOc1ccc(CNC(=O)c2ccc3c(c2)nc2n3CCCCC2)cc1,nt,nt,12µM*,nt,nt,nt
N#Cc1nc(-c2cccc3ccccc23)oc1NCC1CCCO1 (configuration not stated),nt,7%,12µM*,25%,?,nt
N#Cc1ccc(CN2CCCC3(CCN(C(=O)c4cnccn4)CC3)C2)cc1,-5%,nt,nt,nt,nt,-16%
CC(C)(C)c1ccc(-c2noc(CCC(=O)NCc3ccco3)n2)cc1,-1%,-20%,2.7µM*,-15%,-8%,-49%
CC(/C=N/NC(=O)c1cc(C(C)C)[nH]n1)=C\c1ccccc1,1%,3%,?,8%,-6%,9%
CC(C)c1ccc(NC(=O)CCNS(=O)(=O)c2ccc3c(c2)oc(=O)n3C)cc1,nt,nt,-1%,nt,nt,2%
CCCC12CN3CC(C)(CN(C1)C3c1ccc(CC)cc1)C2=O (configuration not stated),nt,nt,-3%,nt,nt,-3%
CCOc1cccc(C(=O)NC2=NCCS2)c1,nt,0.63µM*,12µM*,0.5µM*,?,nt
CN(Cc1cc(-c2ccccc2)on1)C(=O)c1cc(COc2c(F)cccc2F)on1,3%,24%,24µM*,2.5µM*,16%,nt
CC(NC(=O)Cc1ccsc1)c1ccc(Cl)cc1Cl (configuration not stated),nt,-1%,-1%,-3%,-4%,nt
COc1ccc(C(=O)/C=C/c2cc(OC)c(O)c(OC)c2)c(F)c1,0%,0%,19µM*,-17%,-2%,nt
Cc1ccc2nc(C)cc(N/N=C/c3cccnc3)c2c1,-2%,0%,0%,-4%,2%,nt
O=c1c2ccccc2cnn1-c1ccc(Cl)nn1,-5%,11%,-19%,16%,11%,-6%
COc1ccc(NC(C#N)c2ccc(OC)cc2)cc1 (configuration not stated),-1%,-1%,3µM*,0%,?,-4%
Cc1cc(C)nc(NC(=O)c2cc(-c3ccc(C)s3)nc3ccccc23)c1,-6%,-4%,?,-4%,-13%,-26%
COc1ccc(C(=O)/C=C/N2CCCCC2)cc1OC,-6%,?,24µM*,23%,19%,-2%
C=CCn1c(SCc2c(C)noc2C)nc2cc(C(=O)O)ccc2c1=O,-3%,-22%,8%,-20%,?,20%
COc1ccc(NC(=O)Cn2c(=O)c3cc(Cl)ccc3n3nncc23)cc1,nt,nt,-6%,nt,nt,0%
